Source: PubChem BioAssay (Tox21)
Records with an inconclusive call do not appear. A call without a number means that no potency is given here. Active and inactive are the calls of the source. The call rests on the fitted dose curve; in most records, active means well fitted curve in the direction sought with a large enough effect in the repeat runs; inconclusive means weak or mixed curves; inactive means no such curve, though single readings can be large; an effect the other way counts as inactive or inconclusive.

The compounds below were run against Voltage-gated inwardly rectifying potassium channel KCNH2 (Homo sapiens) (UniProt Q12809) (assay: Human Ether-a-go-go-Related Gene (hERG) channel small molecule antagonists: fluorescence cell-based qHTS assay (AID 1671200)). Details: hERG-U2OS cells, FluxOR thallium flux fluorescence; series mostly up to 76.8 µM.
Procedure, shortened: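 Measured: Tl+ flux via fluorescence (480/540 nm) in hERG-expressing U2OS cells after 1 h dye loading at room temperature.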
Further: nearly all actives have a fitted effect of over 50% in size.
Potency means the concentration at half of the fitted maximal effect.

Chain of Voltage-gated inwardly rectifying potassium channel KCNH2 (Homo sapiens) (Q12809 whole entry, looked up): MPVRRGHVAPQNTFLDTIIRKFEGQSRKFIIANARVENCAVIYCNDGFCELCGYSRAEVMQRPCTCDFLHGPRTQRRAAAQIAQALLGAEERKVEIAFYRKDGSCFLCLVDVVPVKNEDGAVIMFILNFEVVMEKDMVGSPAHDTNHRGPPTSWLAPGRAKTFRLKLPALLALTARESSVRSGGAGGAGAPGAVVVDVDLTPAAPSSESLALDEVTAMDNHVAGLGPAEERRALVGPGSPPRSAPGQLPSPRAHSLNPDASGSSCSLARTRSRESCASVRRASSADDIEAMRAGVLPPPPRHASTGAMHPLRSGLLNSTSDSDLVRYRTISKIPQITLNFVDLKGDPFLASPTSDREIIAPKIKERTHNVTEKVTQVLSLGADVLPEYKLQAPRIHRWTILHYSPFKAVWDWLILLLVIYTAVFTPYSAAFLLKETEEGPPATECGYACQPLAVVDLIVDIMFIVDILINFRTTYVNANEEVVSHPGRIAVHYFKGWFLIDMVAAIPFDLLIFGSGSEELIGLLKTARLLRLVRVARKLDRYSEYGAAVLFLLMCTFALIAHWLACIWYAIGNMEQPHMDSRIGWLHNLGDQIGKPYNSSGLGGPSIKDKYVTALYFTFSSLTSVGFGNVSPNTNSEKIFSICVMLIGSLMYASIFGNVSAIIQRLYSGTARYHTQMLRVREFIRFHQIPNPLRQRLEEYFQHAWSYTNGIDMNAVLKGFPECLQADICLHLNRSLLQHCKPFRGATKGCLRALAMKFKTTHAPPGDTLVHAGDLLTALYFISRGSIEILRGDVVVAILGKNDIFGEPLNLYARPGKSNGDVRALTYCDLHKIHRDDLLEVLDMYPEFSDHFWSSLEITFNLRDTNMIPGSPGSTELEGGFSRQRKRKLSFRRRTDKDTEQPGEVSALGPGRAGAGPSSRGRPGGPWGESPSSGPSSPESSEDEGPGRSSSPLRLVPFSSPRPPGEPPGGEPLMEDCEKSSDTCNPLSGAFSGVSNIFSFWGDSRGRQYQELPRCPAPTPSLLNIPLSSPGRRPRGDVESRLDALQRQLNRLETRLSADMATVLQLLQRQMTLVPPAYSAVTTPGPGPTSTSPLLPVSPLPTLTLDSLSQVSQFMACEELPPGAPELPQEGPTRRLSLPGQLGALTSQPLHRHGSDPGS

SMILES | Potency
CCCCCCCCN | inactive
Clc1cc(Cl)nc(Cl)n1 | inactive
C1C[C@@H]2[C@H]3CC[C@H](C3)[C@@H]2C1 | inactive
COc1ccccc1Oc1c(NS(=O)(=O)c2ccc(C(C)(C)C)cc2)nc(-c2ncccn2)nc1OCCO | inactive
CCC1NC(=O)c2cc(S(N)(=O)=O)c(Cl)cc2N1 (centres undefined) | inactive
CN(C)CCN1C(=O)c2ccccc2N(C)c2ccccc21 | inactive
O=C(O)CCCCCCCCCCCBr | inactive
Cc1cc(O)c(C)c(C)c1O | inactive
CCC(=O)C1CC(C(C)C)CC=C1C (centres undefined) | inactive
OC[C@H]1O[C@@H](n2cnc3c(=S)nc[nH]c32)[C@H](O)[C@@H]1O | inactive
Nc1nc2ccc([N+](=O)[O-])cc2s1 | inactive
Oc1cccc(O)c1O | inactive
CC1CC(OC(=O)C(O)c2ccccc2)CC(C)(C)N1C (centres undefined) | inactive
CC(C)=CCC/C(C)=C/CC/C(C)=C/C(=O)OCC(=O)[C@@]1(O)CC[C@H]2[C@@H]3CCC4=CC(=O)C=C[C@]4(C)[C@H]3[C@@H](O)C[C@@]21C | inactive
CC(=O)OCCN(CCOC(C)=O)c1ccc(N=Nc2ccc([N+](=O)[O-])cc2C#N)cc1 | 17.4 µM (active)
CC(C)C(O)(c1ccc(OC(F)(F)F)cc1)c1cncnc1 (centres undefined) | inactive
CCOC(=O)OC(C)OC(=O)[C@@H]1N2C(=O)[C@@H](NC(=O)[C@H](N)c3ccccc3)[C@H]2SC1(C)C (some centres undefined) | inactive
CC1(C)O[C@@H]2C[C@H]3[C@@H]4C[C@H](F)C5=CC(=O)C=C[C@]5(C)[C@H]4[C@@H](O)C[C@]3(C)[C@]2(C(=O)CO)O1 | inactive
CCOC(=O)C1=C(C)NC(C)=C(C(=O)OC)C1c1cccc(Cl)c1Cl (centres undefined) | inactive

SMILES | Potency
O=c1c(O)c(-c2ccc(O)cc2)oc2cc(O)cc(O)c12 | inactive
Nc1cccc2c1CN(C1CCC(=O)NC1=O)C2=O (centres undefined) | inactive
CC1(C)[C@@H](OC(=O)CCC(=O)O)CC[C@]2(C)[C@H]3C(=O)C=C4[C@@H]5C[C@@](C)(C(=O)O)CC[C@]5(C)CC[C@@]4(C)[C@]3(C)CC[C@@H]12 | inactive
C=C/C(C)=C/C/C=C(\C)CCC=C(C)C | inactive
OC1(c2ccccc2)CCNCC1 | inactive
O=C(CCc1ccc(O)cc1)c1c(O)cc(O)cc1O | inactive
CC(C)(O)c1ccc(CNC(=O)c2cccnc2Oc2ccc3nonc3c2)cc1 | inactive
O=C1c2ccccc2C(=O)c2c(O)c(O)cc(O)c21 | inactive
CO[C@]1(NC(=O)CSC(F)F)C(=O)N2C(C(=O)O)=C(CSc3nnnn3CCO)CO[C@H]21 | inactive
OCCN1CCN(CCCN2c3ccccc3Sc3ccc(Cl)cc32)CC1 | 2.68 µM (active)
CCC(C)(C)OC | inactive
CC/C=C1/OC(=O)c2ccccc21 | inactive
CCCCCC[C@@H](O)C/C=C\CCCCCCCC(=O)OCC(O)CO (some centres undefined) | inactive
O=c1cc(-c2ccccc2)oc2cc(O)cc(O)c12 | inactive
C[C@@H](CN(C)C)CN1c2ccccc2Sc2ccccc21 | 9.52 µM (active)
CC(C)C=O | inactive
CCCCCCCCCI | inactive
CN1C(=O)c2ccccc2C1=O | inactive

The compounds below were run against Cytochrome P450 3A4 (Homo sapiens) (UniProt P08684) (assay: Cytochrome P450 Family 3 Subfamily A Member 4 (CYP3A4) small molecule antagonists: luciferase reporter qHTS assay (AID 1671201)). Details: P450-Glo CYP3A4 enzyme, luciferin luminescence, 1 h; series mostly up to 115 µM.
Procedure, shortened: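 Setup: enzyme-substrate mix, compound pin transfer, 10 min RT. Reaction: NADPH regeneration solution, 1 h RT. Readout: detection reagent stops turnover, luminescence measured after 20 min, expressed in relative luminescence units.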

Chain of Cytochrome P450 3A4 (Homo sapiens) (P08684 whole entry, looked up): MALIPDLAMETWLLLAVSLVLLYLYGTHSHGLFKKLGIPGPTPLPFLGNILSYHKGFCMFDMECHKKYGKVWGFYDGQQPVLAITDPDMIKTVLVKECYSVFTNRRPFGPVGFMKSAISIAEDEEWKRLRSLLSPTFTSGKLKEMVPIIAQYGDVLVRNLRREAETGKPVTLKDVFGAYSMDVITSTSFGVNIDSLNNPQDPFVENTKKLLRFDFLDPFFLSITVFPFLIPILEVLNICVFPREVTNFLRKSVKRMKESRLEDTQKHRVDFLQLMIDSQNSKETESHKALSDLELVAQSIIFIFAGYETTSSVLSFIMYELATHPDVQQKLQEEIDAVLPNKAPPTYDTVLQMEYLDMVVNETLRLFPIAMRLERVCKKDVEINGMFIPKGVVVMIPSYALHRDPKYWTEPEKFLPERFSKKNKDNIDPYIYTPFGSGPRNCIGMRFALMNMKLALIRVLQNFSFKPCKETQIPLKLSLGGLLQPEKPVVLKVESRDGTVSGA

SMILES | Potency
CCCCCCCCN | inactive
Clc1cc(Cl)nc(Cl)n1 | inactive
COc1ccccc1Oc1c(NS(=O)(=O)c2ccc(C(C)(C)C)cc2)nc(-c2ncccn2)nc1OCCO | inactive
CN(C)CCN1C(=O)c2ccccc2N(C)c2ccccc21 | inactive
O=C(O)CCCCCCCCCCCBr | inactive
CCC(=O)C1CC(C(C)C)CC=C1C (centres undefined) | 39.9 µM (active)
OC[C@H]1O[C@@H](n2cnc3c(=S)nc[nH]c32)[C@H](O)[C@@H]1O | inactive
Oc1cccc(O)c1O | inactive
CC(=O)OCCN(CCOC(C)=O)c1ccc(N=Nc2ccc([N+](=O)[O-])cc2C#N)cc1 | 3.56 µM (active)
CC1(C)O[C@@H]2C[C@H]3[C@@H]4C[C@H](F)C5=CC(=O)C=C[C@]5(C)[C@H]4[C@@H](O)C[C@]3(C)[C@]2(C(=O)CO)O1 | 4.9 µM (active)
C=C/C(C)=C/C/C=C(\C)CCC=C(C)C | 15.9 µM (active)
OC1(c2ccccc2)CCNCC1 | inactive
O=C(CCc1ccc(O)cc1)c1c(O)cc(O)cc1O | 12.9 µM (active)
CC(C)(O)c1ccc(CNC(=O)c2cccnc2Oc2ccc3nonc3c2)cc1 | 25.2 µM (active)
O=C1c2ccccc2C(=O)c2c(O)c(O)cc(O)c21 | inactive
CO[C@]1(NC(=O)CSC(F)F)C(=O)N2C(C(=O)O)=C(CSc3nnnn3CCO)CO[C@H]21 | inactive
CCC(C)(C)OC | inactive
CC/C=C1/OC(=O)c2ccccc21 | inactive
CCOc1cccc(-n2cc(C(=O)N3CCN(c4cc(C(=O)O)c5ccccc5c4)CC3)nc2-c2ccc(C)cc2)c1 | inactive
O=c1cc(-c2ccccc2)oc2cc(O)cc(O)c12 | 17.8 µM (active)
CCCCCCCCCI | inactive
CN1C(=O)c2ccccc2C1=O | inactive
